# Data reported in the supplement of paper PMC6658780.
# Counter-ions that a name gives are not always drawn. ± gives the standard deviation of the averaged measurements.
# Tested on: Escherichia coli ATCC BAA-2469
# Experiment: percent growth inhibition of drug + antibiotic vs DMSO control; higher = more growth inhibition
# Procedure: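 Prestwick drugs tested at 20 uM and 7 uM with an antibiotic at 0.125x MIC (16 mg/L when MIC >128 mg/L) against E. coli ATCC BAA-2469 (NDM-1) in CAMHB, 384-well plates, duplicate runs. Percent growth inhibition was computed from OD600 (24 h minus 0 h) relative to DMSO wells. Drug + DMSO-only wells are also given. […]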
# [1] = antibiotic (0.125x MIC): ciprofloxacin, 7 µM
# [2] = antibiotic (0.125x MIC): ciprofloxacin, 20 µM
# [3] = antibiotic (0.125x MIC): meropenem, 7 µM
# [4] = antibiotic (0.125x MIC): meropenem, 20 µM
# [5] = antibiotic (0.125x MIC): gentamicin, 7 µM
# [6] = antibiotic (0.125x MIC): gentamicin, 20 µM
structure (smiles),measurement,setting,value
OC(CCN1CCCC1)(c1ccccc1)C1CCCCC1 (configuration not stated) [Procyclidine hydrochloride],percent growth inhibition,[1],10.9 ± 16%
same,percent growth inhibition,[2],8.13 ± 9.2%
CC(C)(C)C(=O)OCOC(=O)[C@@H]1N2C(=O)[C@@H](/N=C/N3CCCCCC3)[C@H]2SC1(C)C [Pivmecillinam hydrochloride],percent growth inhibition,[1],2.89 ± 3.3%
CC(=O)OC[C@H]1O[C@@H]([S-])[C@H](OC(C)=O)[C@@H](OC(C)=O)[C@@H]1OC(C)=O.CCP(CC)CC.[Au+] [Auranofin],percent growth inhibition,[1],9.1 ± 0.77%
same,percent growth inhibition,[2],19.5 ± 6.6%
same,percent growth inhibition,[3],7.8 ± 5.3%
same,percent growth inhibition,[4],19.3 ± 14%
Oc1c(I)cc(Cl)c2cccnc12 [Clioquinol],percent growth inhibition,[1],7.92 ± 1.7%
same,percent growth inhibition,[2],61.08 ± 0.34%
same,percent growth inhibition,[5],12.9 ± 5.2%
same,percent growth inhibition,[6],88.9 ± 10%
same,percent growth inhibition,[3],7.81 ± 2.7%
C#C[C@]1(OC(C)=O)CC[C@H]2[C@@H]3CCC4=C[C@@H](OC(C)=O)CC[C@@H]4[C@H]3CC[C@@]21C [Ethynodiol diacetate],percent growth inhibition,[1],5.09 ± 12%
same,percent growth inhibition,[2],8.86 ± 3.1%
N=C(NCCCCCCNC(=N)NC(=N)Nc1ccc(Cl)cc1)NC(=N)Nc1ccc(Cl)cc1 [Chlorhexidine],percent growth inhibition,[2],103 ± 3.8%
same,percent growth inhibition,[6],112 ± 19%
same,percent growth inhibition,[4],99.2 ± 1.6%
CO[C@H]1/C=C/O[C@@]2(C)Oc3c(C)c(O)c4c(O)c(c5c(nc6cc(C)ccn65)c4c3C2=O)NC(=O)/C(C)=C\C=C\[C@H](C)[C@H](O)[C@@H](C)[C@@H](O)[C@@H](C)[C@H](OC(C)=O)[C@@H]1C [Rifaximin],percent growth inhibition,[2],99.44 ± 0.47%
same,percent growth inhibition,[5],68.8 ± 13%
same,percent growth inhibition,[3],94.7 ± 4.2%
same,percent growth inhibition,[4],99 ± 1.7%
Oc1c(Cl)cc(Cl)c2cccnc12 [Chloroxine],percent growth inhibition,[5],40 ± 13%
same,percent growth inhibition,[6],112 ± 19%
Cc1cc(/C=C/c2ccc3cc(N(C)C)ccc3[n+]2C)c(C)n1-c1ccccc1 [Pyrvinium pamoate],percent growth inhibition,[5],13.6 ± 14%
same,percent growth inhibition,[3],11.6 ± 17%
same,percent growth inhibition,[4],18 ± 14%
O=C1CN(/N=C/c2ccc([N+](=O)[O-])o2)C(=O)N1 [Nitrofurantoin],percent growth inhibition,[5],6.28 ± 5.3%
same,percent growth inhibition,[3],2.1 ± 2.9%
COc1ccccc1OCC(O)CO (configuration not stated) [Guaifenesin],percent growth inhibition,[5],2.34 ± 2.3%
same,percent growth inhibition,[3],-4.21 ± 1.2%
NS(=O)(=O)c1cc2c(cc1C(F)(F)F)NC(Cc1ccccc1)NS2(=O)=O (configuration not stated) [Bendroflumethiazide],percent growth inhibition,[5],-0.966 ± 1.2%
COc1cc(C(=O)NCc2ccc(OCCN(C)C)cc2)cc(OC)c1OC [Trimethobenzamide hydrochloride],percent growth inhibition,[5],0.833 ± 1.4%
CCOC(=O)c1ccc(N)cc1 [Benzocaine],percent growth inhibition,[5],0.573 ± 3.1%
Clc1cccc(Cl)c1NC1=NCCN1 [Clonidine hydrochloride],percent growth inhibition,[6],-0.49 ± 2.6%
CCC[C@@H]1C[C@@H](C(=O)N[C@@H]([C@H]2O[C@H](SC)[C@H](O)[C@@H](O)[C@H]2O)[C@H](C)Cl)N(C)C1 [Clindamycin hydrochloride],percent growth inhibition,[3],13.3 ± 0.73%
same,percent growth inhibition,[4],42.6 ± 12%
CC[C@H]1OC(=O)[C@H](C)[C@@H](O[C@H]2C[C@@](C)(OC)[C@@H](O)[C@H](C)O2)[C@H](C)[C@@H](O[C@@H]2O[C@H](C)C[C@H](N(C)C)[C@H]2O)[C@](C)(O)C[C@@H](C)CN(C)[C@H](C)[C@@H](O)[C@]1(C)O [Azithromycin],percent growth inhibition,[3],20.7 ± 7.2%
same,percent growth inhibition,[4],50.1 ± 20%
CS(=O)(=O)c1ccc([C@@H](O)[C@@H](CO)NC(=O)C(Cl)Cl)cc1 [Thiamphenicol],percent growth inhibition,[3],7.39 ± 2.1%
same,percent growth inhibition,[4],30.4 ± 14%
Nc1c2ccccc2nc2ccccc12 [Aminacrine],percent growth inhibition,[3],13.7 ± 12%
same,percent growth inhibition,[4],40.9 ± 17%
